The panel holds about 83,000 compounds, 20% with a hit somewhere; the sample as a whole holds those more often.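 Note: values are percent growth. 100 is the growth of untreated cells, values between 100 and 0 indicate rising inhibition; between -100 and 0 indicates cell death.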 Activity calls are given as the source filed them. How the source made its calls: active means growth percent below 10; inactive means the rest.

Test systems include DU-145 prostate; MALME-3M melanoma; MDA-MB-231 breast; RXF 393 renal; SF-268 CNS; SF-295 CNS; SF-539 CNS; UACC-257 melanoma; M14 melanoma.
Common to all, as to test: NCI-60 one-dose screen, 48 h (100 = growth as untreated, 0 = no growth, -100 = all killed)
Common to all, as to conditions: 10 µM unless noted

For `COc1ccc(SC2c3cc(OC)c(OC)cc3Oc3nc(N)c(C#N)c(N)c32)cc1` (configuration not stated), the growth was -82.8% (active) in the test with DU-145 prostate; -68.9% (active) with MALME-3M melanoma; -67.5% (active) in the test with MDA-MB-231 breast; -79.5% (active) in the test on RXF 393 renal; -61.8% (active) with SF-268 CNS; -69.5% (active) in the test on SF-295 CNS. Moreover, the growth was -96.6% (active) in the test with SF-539 CNS, -43% (active) in the test with UACC-257 melanoma and -87.2% (active) in the test on M14 melanoma.
As for `COc1ccc(O)c(N=Nc2nccs2)c1`, the growth is 94.9% (inactive) in the test on DU-145 prostate; 102% (inactive) in the test with MALME-3M melanoma; 39.3% (inactive) with MDA-MB-231 breast; 87.9% (inactive) in the test on RXF 393 renal; 67.9% (inactive) with SF-268 CNS; 103% (inactive) with SF-295 CNS. The growth in the test on SF-539 CNS is 96.8% (inactive); in the test on UACC-257 melanoma it was 93.7% (inactive); with M14 melanoma, 105% (inactive).
With `CN(C)c1ccc(NC(=O)c2ccc(/C=C/C(=O)c3ncc[nH]3)cc2)cc1`, the growth in the test with DU-145 prostate is 20.2% (inactive); in the test with MALME-3M melanoma, 87.9% (inactive); with MDA-MB-231 breast, 71.8% (inactive); in the test on RXF 393 renal, 67.4% (inactive); with SF-268 CNS, 56.2% (inactive); with SF-295 CNS, 74.6% (inactive). Further, the growth with SF-539 CNS was 6.24% (active); in the test with UACC-257 melanoma it was 91.7% (inactive); in the test on M14 melanoma, 67.8% (inactive).
On to `CCCCC[C@H]1C/C=C2/C(=O)C=C[C@@H]2C/C=C\CCCC(=O)O1`, for which the growth with DU-145 prostate is -32.4% (active); in the test on MALME-3M melanoma, -24.8% (active); in the test on MDA-MB-231 breast it was 7.59% (active); in the test with RXF 393 renal, -89.9% (active); with SF-268 CNS, 3.72% (active); in the test on SF-295 CNS, -33.5% (active). Also, the growth with SF-539 CNS was -71.4% (active); with UACC-257 melanoma, -49.4% (active); with M14 melanoma it was -29.3% (active).
On to `Clc1ccc2c(NCCNc3nc(N4CCOCC4)nc4ccccc34)ccnc2c1`, for which the growth in the test on DU-145 prostate is 29.9% (inactive); in the test on MALME-3M melanoma it was -50.9% (active); in the test with MDA-MB-231 breast it was -56% (active); in the test with RXF 393 renal it was -39.4% (active); in the test with SF-268 CNS it was 11.5% (inactive); with SF-295 CNS, -83% (active). The growth was -80.2% (active) in the test on SF-539 CNS, 90.5% (inactive) in the test with UACC-257 melanoma and -65.5% (active) in the test on M14 melanoma.
As to `CC1C(/C=N/Nc2ccccc2)C(C#N)(C#N)C1(C#N)C#N` (configuration not stated), the growth in the test on DU-145 prostate is 89.7% (inactive); in the test on MALME-3M melanoma, 99.2% (inactive); with MDA-MB-231 breast it was 70.1% (inactive); with RXF 393 renal, 105% (inactive); with SF-268 CNS, 75.4% (inactive); with SF-295 CNS it was 70.9% (inactive). In addition, the growth in the test on SF-539 CNS is 102% (inactive); in the test on UACC-257 melanoma it was 98.6% (inactive); with M14 melanoma it was 33.2% (inactive).
`CC(=O)O[C@H]1C(=O)[C@@]2(C)[C@H]([C@H](OC(=O)c3ccccc3)[C@]3(O)C[C@H](OC(=O)[C@H](OC(=O)CCC(=O)OC4CCC(S/N=C(N)/N=C(\N)N(C)C)CC4)[C@@H](NC(=O)c4ccccc4)c4ccccc4)C(C)=C1C3(C)C)[C@]1(OC(C)=O)CO[C@@H]1C[C@@H]2O` (some centres not stated): the growth is 0.0949% (active) in the test on DU-145 prostate; 66.8% (inactive) in the test on MALME-3M melanoma; 22.8% (inactive) in the test with MDA-MB-231 breast; 10.6% (inactive) in the test on RXF 393 renal; 38.1% (inactive) with SF-268 CNS; -10.5% (active) in the test with SF-295 CNS. For the same compound, the growth was -19.7% (active) in the test with SF-539 CNS, 58% (inactive) in the test with UACC-257 melanoma and 30.1% (inactive) in the test with M14 melanoma.
On to `CC(=O)OC[C@H]1O[C@H](OC(C)=O)[C@H](NC(=O)/C=C/CCl)[C@@H](OC(C)=O)[C@@H]1OC(C)=O`, for which the growth with DU-145 prostate was 93.2% (inactive); in the test with MALME-3M melanoma, 83.2% (inactive); in the test with MDA-MB-231 breast, 46.3% (inactive); with RXF 393 renal, 75.2% (inactive); with SF-268 CNS, 89.3% (inactive); in the test on SF-295 CNS it was 87.5% (inactive). Besides, the growth with SF-539 CNS was 65.6% (inactive); in the test on UACC-257 melanoma, 64% (inactive); in the test with M14 melanoma it was 87.5% (inactive).
`CC/C=C\C[C@H](O)C/C=C1/C(=O)C=C[C@@]1(C)C/C=C\CCCC(=O)OC`: the growth in the test with DU-145 prostate was 112% (inactive); in the test on MALME-3M melanoma, 101% (inactive); with MDA-MB-231 breast, 104% (inactive); with RXF 393 renal, 115% (inactive); in the test on SF-268 CNS, 106% (inactive); in the test on SF-295 CNS, 107% (inactive). For the same compound, the growth in the test on SF-539 CNS was 93.6% (inactive); in the test with UACC-257 melanoma, 87.1% (inactive); in the test with M14 melanoma, 101% (inactive).
With `COc1ccc(C2C(C#N)=C(N)Oc3n[nH]c(-c4cccs4)c32)cc1I` (configuration not stated), the growth in the test with DU-145 prostate is 107% (inactive); in the test with MALME-3M melanoma it was 102% (inactive); in the test with MDA-MB-231 breast, 102% (inactive); with RXF 393 renal it was 93.9% (inactive); in the test with SF-268 CNS, 91.2% (inactive); in the test with SF-295 CNS, 94.4% (inactive). Moreover, the growth with SF-539 CNS was 85.6% (inactive); in the test with UACC-257 melanoma, 89.4% (inactive); in the test with M14 melanoma, 90% (inactive).
Regarding `COc1cc2c(cc1O)CC[C@@H]1[C@@H]2CC[C@]2(C)[C@@H](NCCN(C)C)CC[C@@H]12`, the growth in the test with DU-145 prostate is -94.3% (active); in the test with MALME-3M melanoma it was -72.5% (active); in the test with MDA-MB-231 breast it was -82.6% (active); with RXF 393 renal, -95.7% (active); in the test with SF-268 CNS, -78.8% (active); in the test with SF-295 CNS, -88.5% (active). Besides, the growth was -86.5% (active) in the test on SF-539 CNS, -84.9% (active) in the test on UACC-257 melanoma and -63.7% (active) with M14 melanoma.
On to `COc1cc2c(cc1O)CC[C@@H]1[C@@H]2CC[C@]2(C)[C@@H](OCCCN(C)C)CC[C@@H]12`, for which the growth was -10.3% (active) with DU-145 prostate; -76.1% (active) in the test on MALME-3M melanoma; -70.2% (active) with MDA-MB-231 breast; -88.3% (active) in the test on RXF 393 renal; -24.3% (active) in the test on SF-268 CNS; -79.8% (active) in the test with SF-295 CNS. Besides, the growth with SF-539 CNS was -85% (active); in the test with UACC-257 melanoma, -77.4% (active); with M14 melanoma, -78.8% (active).
On to `COc1ccc2cc(-c3nn(-c4ccc(C(=O)O)cc4)cc3CO)ccc2c1`, for which the growth with DU-145 prostate is 103% (inactive); in the test on MALME-3M melanoma it was 106% (inactive); with MDA-MB-231 breast, 111% (inactive); in the test with RXF 393 renal it was 122% (inactive); with SF-268 CNS, 86.3% (inactive); with SF-295 CNS, 99.1% (inactive). Besides, the growth in the test on SF-539 CNS was 93.1% (inactive); in the test on UACC-257 melanoma, 103% (inactive); in the test on M14 melanoma it was 98.7% (inactive).
